The record followed here is paper PMC12136788.

To fix the notation:
T1: UNK ZnF1-3 (human, UniProt Q9C0B0 31-174)
T1 sequence: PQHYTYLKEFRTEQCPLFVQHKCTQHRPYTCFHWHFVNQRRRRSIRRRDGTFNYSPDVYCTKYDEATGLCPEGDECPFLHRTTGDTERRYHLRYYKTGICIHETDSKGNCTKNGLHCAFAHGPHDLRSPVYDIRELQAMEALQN

B1: chr6:40197388:40197389:+_ENSMUSG00000057716_ENSMUST00000061740|mus_mus|mus_mus_mus_hu_False|68_108 (ssRNA)
RNA: GGGAGUUCUACAGUCCGACGAUCGAGUUGUCAGUUUGGAUUUAUUCCACCUCUGUUUGGGUGCUAGUAAGAUAGAUUGUUAUUUUGGGAUUCAUGGCCUUGAAUAUCAAGAGGGAAAGGAAGAGGAUGGAAAGAGUCAAGAGUCAACAGAGGAUUGAGCAUCA
B2: 33360611_33360731_3434_3pUTR_ENSMUSG00000024378_ENSMUST00000025236|mouse|control|control (ssRNA)
RNA: GGGAGUUCUACAGUCCGACGAUCCUAUGGACUGCUAUAAGCCCUUCCCCCAGCCCCAGGUACUUUUGCAAGAGCAGAGAACGCUCUUUCACUACCAUCACCUCCCAGCCUCUGCUGGGAUACUCUGAGUUACACGUAUGGCUUCAACAGAGGAUUGAGCAUCA
B3: chr7:7679991:7679992:-_ENSG00000106399_ENST00000396682|hu_hu|hu_hu_hu_mus_False|8_8 (ssRNA)
RNA: GGGAGUUCUACAGUCCGACGAUCUGGGAUGAAUCUUUUCCAGCUUCCCCACGAAGCACACGGGCCGGUCGAUAUACUGUGGUAACAUGCUGGCGUUGACGCGCGCUUUGGGGAGCUGCAUUAUGUCCACCAUGAUUCUGCCGCCAACAGAGGAUUGAGCAUCA
B4: 142153747_142154939_927_CDS_ENSG00000109445_ENST00000262990|human|control|control (ssRNA)
RNA: GGGAGUUCUACAGUCCGACGAUCAUAAGCAUCAUACCCAGAAGCUCCAUCUCCCUCUUCACCUCCAGUCUGCCUGCCAAAUUUCAGGGAGCGUGUUGACAUGCUAAGGUCCUUAGUCUCCUGAGUUUCAUGCCCACAUUUAGGCAACAGAGGAUUGAGCAUCA
B5: chr2:232320318:232320319:-_ENSG00000115053_ENST00000322723|hu_hu|hu_hu_hu_mus_True|28_78 (ssRNA)
RNA: GGGAGUUCUACAGUCCGACGAUCACUAUUAAAGUCUACAAAACCAAACCCUUUGGAGGACCCAGUUUCCCGAUCAGUGACUAUUCUUGCACGAACAGAGCCCUCAAAUGACUCCUUUAAGGUCUCUUCAGUGGUAUCCUCAGACAACAGAGGAUUGAGCAUCA
B6: chr13:100518589:100518590:+_ENSG00000125246_ENST00000339105|hu_hu|FALSE|FALSE (ssRNA)
RNA: GGGAGUUCUACAGUCCGACGAUCUUCUCGUGACUGUCUAAGCAGCCCAGCUCCAUCUCGAAAGUCAAUGUACACCAGAUCUAUGGCUUGGAGACCAAAGGCUUUCGCUAUGACAACAAUCUUUUGCCGGGCGUAGAGAAUAUCCAACAGAGGAUUGAGCAUCA
B7: chr17:60770872:60770873:+_ENSG00000011028_ENST00000303375|hu_hu|hu_hu_hu_mus_True|58_58 (ssRNA)
RNA: GGGAGUUCUACAGUCCGACGAUCUCUUUAAAAAAAAAAAAAAAAAGACAAACAAUAAUAGCACAUUUCGAGAAUCAUCAACUACAGUAGAGGGUCCGCUUUGAGUUUUUGUUCACAUCGUCCUGCACUGGGACACGGGGACUGCAACAGAGGAUUGAGCAUCA
B8: chr17:60770872:60770873:+_ENSG00000011028_ENST00000303375|hu_hu|hu_hu_hu_mus_True|58_88 (ssRNA)
RNA: B7 RNA with A47U, C48U, A49U, C52A, U55C
B9: chr17:60770872:60770873:+_ENSG00000011028_ENST00000303375|hu_hu|hu_hu_hu_mus_True|1_58 (ssRNA)
RNA: B7 RNA with G137A, G138C, G139C, C141G, U142G, G143A
B10: chr22:38882006:38882007:-_ENSG00000100201_ENST00000396821|hu_hu|FALSE|FALSE (ssRNA)
RNA: GGGAGUUCUACAGUCCGACGAUCAGGAGGAGGAGGGGGAGGAGGAGGAGGGUAUUGGUAGGCAGUCUGCCCCAUGUAACCUAUCAUAUUGGUAGCUCCCGGAGGCUGUGCAAACUGUUGUGACAUCAGUGGCUGUGGCUGCUGCAACAGAGGAUUGAGCAUCA
B11: chr10:28872372:28872373:+_ENSG00000095787_ENST00000354911|hu_mus|FALSE|FALSE (ssRNA)
RNA: GGGAGUUCUACAGUCCGACGAUCUGCAUCUGAAGUUUUGCUUGGAUUAUUGCUUGGAUUAGAAGAAUGUGAAUUUGAACUAUGAAGUGCACUGUGGUUGUGUGAGUUUUCUUGUGGAGAGUAACUGGUCCCACCGUCCCUUUCCAACAGAGGAUUGAGCAUCA
B12: chr19:8913615:8913616:-_ENSMUSG00000071658_ENSMUST00000096259|mus_hu|mus_mus_mus_hu_False|18_108 (ssRNA)
RNA: GGGAGUUCUACAGUCCGACGAUCAGGGGGGCACCAACUUCUGCCUGAAAUGGGUGCCCCACCCAGUAGGGAGUUGCAGCUGAAAGUAUCUGAUGCAGAAGCAGUGACUAUACGAAAGGUCACUAGAGGGGAGGGCCAGGCCAGCAACAGAGGAUUGAGCAUCA
B13: 49433355_49433581_8031_CDS_ENSG00000167548_ENST00000301067|human|control|control (ssRNA)
RNA: GGGAGUUCUACAGUCCGACGAUCGCGCUGGAUCUGCUGCCGAAUCAGCAGCUCUCGUAGUCGCUGGCGCUGCCGUUGCUUCUCCAGCUCUGUUUGGCUAAGGCCGGACAUGCCUGGGUCCUGGGUACCUGGGAGUUCAGCUGUCAACAGAGGAUUGAGCAUCA
B14: chr15:11317090:11317091:-_ENSMUSG00000022241_ENSMUST00000022849|mus_mus|FALSE|FALSE (ssRNA)
RNA: GGGAGUUCUACAGUCCGACGAUCUUCUGUGAGGAUGGCAAUCAUUCUUUCCACCGACCCCAGGAUGGCUCUGUGAACAAUCACUGGCCUUUUCUUAUCAUCGCCAUCGUGGCUGACGUAAGUAAGGUUAAACCUGAUGGGCAACAACAGAGGAUUGAGCAUCA
B15: chr4:87735950:87735951:+_ENSG00000163629_ENST00000511467|hu_hu|motif|central (ssRNA)
RNA: GGGAGUUCUACAGUCCGACGAUCCUCACCAUGUCCUUGUAACAAUGUCUGCUAUCAUCAAAUGCUGCCUUUAAUCAUCCCGGAGAUCUGCAUUGUUUGGUUAGUGUUAAAAUUUUGUAAAUAAUUAUCAUAGGUUAAAGUAGCCAACAGAGGAUUGAGCAUCA
B16: chr19:60011576:60011577:-_ENSMUSG00000040022_ENSMUST00000171986|mus_hu|FALSE|FALSE (ssRNA)
RNA: GGGAGUUCUACAGUCCGACGAUCUUUUGCUGUAAAUGGAUUGGUUGACUCAUAAUCAAAAUAGUCCUGGCGAUUUUCACUAAAUGCAUUAGGUGAUUUCAAGUCACAAGGGCUAUCAGAUCCCCCAUUGUUAAGUUUAUCAGACAACAGAGGAUUGAGCAUCA
B17: chr7:66561770:66561771:+_ENSMUSG00000025326_ENSMUST00000107537|mus_mus|motif|central (ssRNA)
RNA: GGGAGUUCUACAGUCCGACGAUCUUAGCAUUACAGUAAAUAAGAGCUCUGUCUCAACUACUACAAGAAAGAAAAUAAUCCGGAGACAUCCUUUUCCCCUUCCAAUGAUUUGAAAGCUACCAUUAUCCCCUGCCAAUUAAAAUCCAACAGAGGAUUGAGCAUCA
B18: chr20:57609950:57609951:-_ENSG00000101166_ENST00000355937|hu_mus|FALSE|FALSE (ssRNA)
RNA: GGGAGUUCUACAGUCCGACGAUCGAUCUUUUGUUUAGAUCAAAAGUCACAGCCUUACCCCACCUCAUUAAAAAAAAAGAUCUACCUAAAAUAAUUGUGUCUUUUAAAUAACAAAUAAUAUGAUGCCAGCUUGAGAGUCCUGGACAACAGAGGAUUGAGCAUCA
B19: 133533018_133533138_1595_3pUTR_ENSG00000113575_ENST00000481195|human|control|control (ssRNA)
RNA: GGGAGUUCUACAGUCCGACGAUCUAGAAGGGAGGCCUUGGUAAUUAUUUUUAAAAAUGUUCAUUAAGCUCCAAUGAUUGUUUGCUGCUAUCCUUAUCUACAGUCAUGCUGAGUAAAGCUAUAGCUAAAUGGAAGUUAAAUUGUCAACAGAGGAUUGAGCAUCA
B20: chr4:87735950:87735951:+_ENSG00000163629_ENST00000511467|hu_hu|FALSE|FALSE (ssRNA)
RNA: B15 RNA with G81U, G82A
B21: chr7:106631192:106631193:-_ENSMUSG00000030744_ENSMUST00000032998|mus_mus|motif|central (ssRNA)
RNA: GGGAGUUCUACAGUCCGACGAUCCUUCAGCCAGCUCCCGAGUGAGAAAUUCAUUCAGCUCAGCUUUGAAGAUGCCAUCAGCGGCAAACUUCCUCUUCUUGGAAAUCUGCACCGCCAUCUUGCAGCCGCGCGCCGCUGAAAGGACAACAGAGGAUUGAGCAUCA
B22: chr7:72463354:72463355:-_ENSMUSG00000030516_ENSMUST00000102592|mus_hu|FALSE|FALSE (ssRNA)
RNA: GGGAGUUCUACAGUCCGACGAUCUAACUUCCUGGCACUUUUCCGAGAUUCUGGACAUAACCUCAUUCUCAUUGUUUUUACUCCUUGCUUAGAAUCAGGGUUAAGAAAUACAACAAUUGGAUACCACUGGGCAUAGUUAAGACGCAACAGAGGAUUGAGCAUCA

Numbering of substitutions follows the chain as printed. Over roughly 24,000 sequences, “enrichment r” has its median near 0.99; the highest 2% begin near 3.7. What follows is part of a selection rich in the highest values, with near analogues and random picks from the rest.

This assay addresses T1, UNK ZnF1-3. Put plainly: nsRBNS (natural sequence RNA bind-n-seq); RBNS binding buffer (assumed for nsRBNS): 25 mM Tris pH 7.5, 150 mM KCl, 3 mM MgCl2, 0.01% Triton X-100, 500 ug/ml BSA, 20 U/ml SUPERase-In, 4 C; UNK is unkempt and MSI1 is Musashi-1; names of the RNAs are library labels; protein concentration not given here; high values mean tight binding.
B1 displayed a binding signal of 2.09 enrichment R.

Turning to B2, the binding signal is 0.77 enrichment R. Take B3: the binding signal amounted to 0.487 enrichment R. For B4 the value was 1.39 enrichment R; for B5, 0.596 enrichment R; for B6, 0.61 enrichment R. B7 yielded a binding signal of 4.08 enrichment R. Under B8 stands 4.59 enrichment R; under B9, 3.08 enrichment R; under B10, 1.56 enrichment R.

As for B11, the binding signal worked out at 1.04 enrichment R. Molecule B12 registered a binding signal of 0.986 enrichment R. For B13 the value was 0.484 enrichment R; for B14, 1.43 enrichment R. Take B15: the binding signal worked out at 5.3 enrichment R. Under B16 stands 0.505 enrichment R; under B17, 1.63 enrichment R. For B18 the value was 2.8 enrichment R; for B19, 1.37 enrichment R.

In turn, B20 returned a binding signal of 3.93 enrichment R. In turn, B21 displayed a binding signal of 0.767 enrichment R. Under B22 stands 1.13 enrichment R.
